{"source": "PubChem BioAssay AID651739", "about": "(Broad Institute, 2012)", "note": "Among all 5,600 compounds or so, about 4,100 (73%) were called active. Not shown: some 4% with an inconclusive outcome. The set was probably picked from earlier hits. Not all results are given here. Unmarked numbers belong to inactive results.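 The calls were made as follows: active = mean replicate inhibition above about 95% and at least 55% of replicates individually reaching it (limit read from the data); inconclusive = only one of the two criteria is met; inactive = neither criterion is met.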"}
{"test": "blockers of Trypanosoma cruzi growth in host cells – cell-based, NIH3T3 host, beta-gal parasite, luminescence, cherry-pick, confirmation (AID 651739)", "settings": "T. cruzi beta-gal in NIH3T3, GalScreen luminescence, 90 h; at 8.35 µM; hits give high values"}
{"smiles": "Cc1cccc(-c2ccc([C@@H]3[C@@H](CO)N4CCCCN(S(=O)(=O)c5cccs5)C[C@H]34)cc2)c1", "inhibition": "106% (active)"}
{"smiles": "O=C(C1CCC1)N1CCCCN2[C@H](CO)[C@H](c3ccc(-c4cccc(F)c4)cc3)[C@@H]2C1", "inhibition": "109% (active)"}
{"smiles": "C[C@H](CO)N1C[C@H](C)[C@H](CN(C)Cc2ccc(C(F)(F)F)cc2)Oc2ccc(NS(=O)(=O)c3ccc(Cl)cc3)cc2C1=O", "inhibition": "106% (active)"}
{"smiles": "N#C[C@@H]1[C@@H](c2ccc(/C=C/c3ccccc3)cc2)[C@@H](CO)N1C(=O)C1CC1", "inhibition": "108% (active)"}
{"smiles": "N#Cc1ccc(-c2ccc3c(c2)[C@@H]2[C@@H](CCN2C(=O)Cc2ccncc2)[C@@H](CO)N3)cc1", "inhibition": "112% (active)"}
{"smiles": "O=S(=O)(c1ccccc1)N1CC[C@@H]2[C@@H](CO)Nc3ccc(-c4ccccc4F)cc3[C@@H]21", "inhibition": "103% (active)"}
{"smiles": "O=C(C1CCC1)N1CCCCN2[C@H](CO)[C@H](c3ccc(-c4ccncc4)cc3)[C@@H]2C1", "inhibition": "103% (active)"}
{"smiles": "CCCN(C)C[C@H]1Oc2cc(C#CC3CCCC3)ccc2S(=O)(=O)N([C@H](C)CO)C[C@@H]1C", "inhibition": "105% (active)"}
{"smiles": "CC(C)(O)C#Cc1ccc([C@@H]2[C@H](CO)N3CCCCN(C(=O)c4cccc(F)c4)C[C@@H]23)cc1", "inhibition": "76.7%"}
{"smiles": "Cc1ccccc1-c1ccc([C@H]2[C@H]3CN(S(=O)(=O)c4ccc(F)cc4)CCCCN3[C@H]2CO)cc1", "inhibition": "97.2% (active)"}
{"smiles": "C[C@@H]1CCCCO[C@H](CN(C)C(=O)Nc2ccc(C(F)(F)F)cc2)[C@H](C)CN([C@H](C)CO)C(=O)c2cc(NC(=O)Nc3ccc(C(F)(F)F)cc3)ccc2O1", "inhibition": "109% (active)"}
{"smiles": "C[C@@H]1CN([C@@H](C)CO)C(=O)c2cc(NC(=O)Nc3cccc4ccccc34)ccc2O[C@H]1CN(C)Cc1ccc(Oc2ccccc2)cc1", "inhibition": "103% (active)"}
{"smiles": "OC[C@@H]1Nc2ccc(-c3cccc(F)c3)cc2[C@H]2[C@@H]1CCN2Cc1ccncc1", "inhibition": "114% (active)"}
{"smiles": "CCCN(C)C[C@@H]1Oc2cc(C#Cc3ccc(F)cc3)ccc2S(=O)(=O)N([C@H](C)CO)C[C@H]1C", "inhibition": "108% (active)"}
{"smiles": "O=C(Nc1cccc(F)c1)N1CCCCN2[C@H](CO)[C@H](c3ccc(C#CC4CC4)cc3)[C@@H]2C1", "inhibition": "109% (active)"}
{"smiles": "CCC(=O)N1CCCCN2[C@H](C1)[C@@H](c1ccc(/C=C/c3ccccc3)cc1)[C@@H]2CO", "inhibition": "102% (active)"}
{"smiles": "CN1C(=O)c2cc(NC(=O)c3cnccn3)ccc2OC[C@@H]2O[C@@H](CC(=O)N[C@H]3CCN(Cc4ccccc4)C3)CC[C@H]21", "inhibition": "71.5%"}
{"smiles": "COc1ccc(NC(=O)N2CC[C@@H]3[C@@H](CO)N(C)c4ccc(-c5cccc(F)c5)cc4[C@@H]32)cc1", "inhibition": "100% (active)"}
{"smiles": "C[C@H]1CCCCO[C@@H](CN(C)C(=O)NC2CCCCC2)[C@@H](C)CN([C@@H](C)CO)C(=O)c2cc(NS(=O)(=O)c3ccc(Cl)cc3)ccc2O1", "inhibition": "103% (active)"}
{"smiles": "CN(C)C(=O)c1ccc(-c2ccc3c(c2)[C@H]2[C@H](CCN2C(=O)c2ccc4c(c2)OCO4)[C@H](CO)N3)cc1", "inhibition": "100% (active)"}
{"smiles": "C[C@@H]1CN([C@@H](C)CO)C(=O)CCCn2cc(nn2)CO[C@@H]1CN(C)S(=O)(=O)c1ccccc1F", "inhibition": "-12.9%"}
{"smiles": "COc1ccc(-c2ccc3c(c2)[C@@H]2[C@@H](CCN2C(=O)Cc2ccccn2)[C@H](CO)N3C)cc1", "inhibition": "108% (active)"}
{"smiles": "O=C(Cc1ccccc1)N1CC[C@H]2[C@H](CO)Nc3ccc(-c4ccccc4F)cc3[C@H]21", "inhibition": "103% (active)"}
{"smiles": "C[C@H](CO)N1C[C@H](C)[C@H](CN(C)C(=O)Nc2ccc(C(F)(F)F)cc2)OCCCC[C@H](C)Oc2ccc(NC(=O)C3CCCCC3)cc2C1=O", "inhibition": "109% (active)"}
{"smiles": "C[C@H]1CCCCO[C@H](CN(C)Cc2ccccc2)[C@@H](C)CN([C@@H](C)CO)C(=O)c2cc(NC(=O)c3ccccc3)ccc2O1", "inhibition": "113% (active)"}
{"smiles": "COc1ccc(NC(=O)Nc2ccc3c(c2)C(=O)N([C@H](C)CO)C[C@@H](C)[C@H](CN(C)Cc2ccc(Cl)c(Cl)c2)OCCCC[C@@H](C)O3)cc1", "inhibition": "98.8% (active)"}
{"smiles": "Cc1cccc(-c2ccc([C@H]3[C@@H](CO)N4CCCCN(Cc5cncnc5)C[C@H]34)cc2)c1", "inhibition": "84.9%"}
{"smiles": "C[C@@H]1CCCCO[C@H](CN(C)S(=O)(=O)c2cccs2)[C@H](C)CN([C@H](C)CO)C(=O)c2cc(NS(=O)(=O)c3ccc(F)cc3)ccc2O1", "inhibition": "109% (active)"}
{"smiles": "CCCC#Cc1ccc([C@@H]2[C@@H](C#N)N(C(=O)C3CCCC3)[C@@H]2CO)cc1", "inhibition": "107% (active)"}
{"smiles": "Cc1ccc(S(=O)(=O)N(C)C[C@@H]2OCCCC[C@@H](C)Oc3ccc(NS(=O)(=O)c4ccc(F)cc4)cc3C(=O)N([C@H](C)CO)C[C@H]2C)cc1", "inhibition": "97.7% (active)"}
{"smiles": "COc1cccc(C#Cc2ccc([C@@H]3[C@H](C#N)N[C@H]3CO)cc2)c1", "inhibition": "101% (active)"}
{"smiles": "C[C@@H]1CCCCO[C@H](CN(C)Cc2ccc(C(F)(F)F)cc2)[C@H](C)CN([C@H](C)CO)C(=O)c2cc(NC(=O)Nc3ccc(F)cc3)ccc2O1", "inhibition": "96.3% (active)"}
{"smiles": "C[C@H](CO)N1C[C@H](C)[C@@H](CN(C)Cc2ccncc2)Oc2cc(Br)ccc2S1(=O)=O", "inhibition": "95.7% (active)"}
{"smiles": "Cc1noc(C)c1S(=O)(=O)Nc1ccc2c(c1)C(=O)N([C@@H](C)CO)C[C@H](C)[C@@H](CN(C)C(=O)Nc1cccc3ccccc13)OCCCC[C@H](C)O2", "inhibition": "99.4% (active)"}
{"smiles": "C[C@@H]1CN([C@@H](C)CO)C(=O)c2cc(C#Cc3ccccc3)cnc2O[C@H]1CN(C)C(=O)c1ccccn1", "inhibition": "101% (active)"}
{"smiles": "O=C(c1ccc(F)cc1)N1CCCCN2[C@H](C1)[C@@H](c1ccc(C#CC3(O)CCCC3)cc1)[C@@H]2CO", "inhibition": "45.9%"}
{"smiles": "COc1ccccc1C#Cc1ccc([C@H]2[C@H](CO)N3CCCCN(C(=O)C4CCC4)C[C@@H]23)cc1", "inhibition": "114% (active)"}
{"smiles": "CC(=O)N1[C@H](CNC(=O)C2CC2)[C@@H](c2ccc(-c3cccc(F)c3)cc2)[C@@H]1CO", "inhibition": "19.2%"}
